# Most compounds without a hit are left out; they make up all but 3.6% or so of the library.
# hDAT+cocaine = changed hDAT dopamine uptake under cocaine IC80, either direction, primary screen, cocaine antagonist project, cell-based, LLC-PK1 hDAT, [14C]-dopamine uptake, MLSMR. Sodium-dependent dopamine transporter (Homo sapiens), Q01959. LLC-PK1 hDAT cells, [14C]-dopamine uptake with cocaine IC80; actives deviate in either direction. B-score at 10 µM. actives 1.3% (n = 110,000). AID 449768, 2010;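 active means Z score or B-score, a plate-position-corrected score, falls beyond the plate's 99.7% confidence bounds, in either direction; inactive means both scores lie inside the 99.7% bounds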;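 further: scored against the spread of the other compound wells on the same plate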
# Target sequence (Q01959 whole entry, looked up): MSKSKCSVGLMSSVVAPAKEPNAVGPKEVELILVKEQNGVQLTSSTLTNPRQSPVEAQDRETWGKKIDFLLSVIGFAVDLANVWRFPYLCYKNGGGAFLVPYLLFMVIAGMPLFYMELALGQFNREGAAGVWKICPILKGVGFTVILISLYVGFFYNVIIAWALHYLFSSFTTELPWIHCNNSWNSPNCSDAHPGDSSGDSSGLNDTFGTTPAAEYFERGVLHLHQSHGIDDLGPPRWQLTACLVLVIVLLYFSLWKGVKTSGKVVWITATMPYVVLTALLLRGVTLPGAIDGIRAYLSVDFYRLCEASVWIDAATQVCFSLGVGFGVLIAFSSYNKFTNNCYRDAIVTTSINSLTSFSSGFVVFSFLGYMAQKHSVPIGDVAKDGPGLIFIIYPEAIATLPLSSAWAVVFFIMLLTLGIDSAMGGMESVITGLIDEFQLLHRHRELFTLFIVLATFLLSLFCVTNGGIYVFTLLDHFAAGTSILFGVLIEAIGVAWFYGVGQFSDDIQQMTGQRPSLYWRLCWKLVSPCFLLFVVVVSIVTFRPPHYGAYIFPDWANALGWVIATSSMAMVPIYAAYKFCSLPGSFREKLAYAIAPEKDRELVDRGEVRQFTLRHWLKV
# HCT116 bCat-KO = primary screen for growth suppressors in beta-catenin knockout HCT116 cells (colon tumor, human) | AID 818, 2007 | HCT116 beta-catenin knockout viability, CellTiter-Glo, 60 h; hits give low values | actives 1.5% (n = 140,000) | viability, % at 10 µM;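 active means viability at or under a set limit, the compound median less 4 SD, cut at about 6% in these data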;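 further: 0% = Hyamine 1622 control at 20 µM and 100% = untreated cell control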
# HCT116 PTEN-null = growth suppression of PTEN-null HCT116, primary screen, cell-based, CellTiter-Glo. HCT116 PTEN-null viability, 60 h; hits give low values. viability, % at 10 µM. actives 1.2% (n = 140,000);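 active means viability at or below a set limit, 4 SD under the median of all tested compounds, cut at about 3.7% in these data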;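 further: PTEN knockout HCT116 line with beta catenin targeted HCT116 as companion control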
# WT yeast gro inh = growth inhibition of WT strain, primary screen, mitochondrial fusion inhibitor project, WT and mutant strains, chemical genetic; mitochondrial fusion phenotypic screen; inhibition, % at 10 µM; actives 2.1% (n = 190,000); AID 1362, 2008; in the data active means inhibition above about 58%; tested in S. cerevisiae
# An asterisk follows results filed as active; · = not tested or not shown.
SMILES,hDAT+cocaine,HCT116 bCat-KO,HCT116 PTEN-null,WT yeast gro inh
CCCNC(=O)C1CC(c2ccc(C(F)(F)F)cc2)=NO1 (centres undefined),0.16,·,·,·
CCCCCc1ccc(OCCCC[n+]2ccc(C)cc2)c(CCCCC)c1,·,·,·,98*
CCOc1cc(CN2CCN(CCOCCO)CC2)ccc1OC,-2.7*,98,113,4
CC/C(C)=N/N1C(=O)c2ccccc2NC1(C)CC (centres undefined),·,·,·,7
Cc1cccc(C)c1NC(=O)CN(C)CC(=O)Nc1ccccc1Br,-0.36,93,93,66*
Cc1cccc2c1N(CCCOc1ccc(C(C)(C)C)cc1)C(=O)C2=O,-0.96,87,86,97*
COc1ccc(C2=NN(C(N)=S)C(c3ccco3)C2)cc1 (centres undefined),·,·,·,-3
CCOC(=O)c1c(-c2cccs2)csc1NC(C)=O,0.21,88,87,10
O=C(C#Cc1ccccc1)c1cccc([N+](=O)[O-])c1,-0.26,2.4*,2.1*,78
COc1ccc(C(=O)Oc2c(CN3CCOCC3)cc(Cl)c3cccnc23)cc1,0.48,4.9*,3.1*,-13
COc1cc2c3nnc(-c4ccc(F)cc4)c-3cn(Cc3ccccc3)c2cc1OC,0.54,1.1*,1.6*,-4
Cc1cccc(-c2nnc(SCc3ccccc3)o2)c1,1.4,110,92,65*
O=[N+]([O-])c1ccc(C2Oc3ccccc3C3CC(c4ccccc4)=NN32)s1 (centres undefined),·,3.3*,2.1*,96
CCc1ccc(C2=NN(c3ccc(S(N)(=O)=O)cc3)C(c3ccc(F)cc3)C2)cc1 (centres undefined),0.21,32,13,94*
CSC(=NC#N)N1CCN(c2ccccn2)CC1,·,·,·,4
O=C(c1ccc(Cn2c(=S)[nH]c3ccccc3c2=O)cc1)N1CCN(c2ccccn2)CC1,·,·,·,9
COc1cccc(C=Nc2cccnc2)c1O,-7*,95,96,11
O=C(N/N=C/c1ccc[nH]1)c1cc(-c2ccc(Cl)cc2)nc2ccccc12,·,·,·,69*
O=C(/C=C/c1ccc2c(c1)OCO2)Nc1nc2ccccc2s1,·,25,19,-5
Cc1ccc2nc(NCC(=O)O)nc(-c3ccccc3)c2c1,0.078,100,101,15
COC(=O)c1sc2nc(CN3CCN(c4ccc(OC)cc4)CC3)[nH]c(=O)c2c1C,·,89,96,-7
Cc1sc2cc3c(c(C(=O)c4ccccc4)[n+]2c1C)-c1cccc2cccc-3c12,·,2.2*,2.1*,70*
NC(=O)CC(NC(=O)Cc1cccc2ccccc12)c1ccc(N2CCN(c3ccc(F)cc3)CC2)c([N+](=O)[O-])c1 (centres undefined),-1.5,·,·,·
CCCCNC(=S)N(C)/N=C/c1ccc2c(c1)OCO2,·,98,87,78*
Cc1cc(C)c(S(=O)(=O)/N=C2/C=C(Sc3ncn[nH]3)C(=O)c3ccccc32)cc1C,·,3.1*,5,26
SMILES,hDAT+cocaine,HCT116 bCat-KO,HCT116 PTEN-null,WT yeast gro inh
O=C(CNC(=S)N(Cc1ccccc1)Cc1cccs1)NCc1ccc(F)cc1,·,·,·,61*
C/C(=N\NC(=O)c1cccnc1)c1cc2ccccc2o1,·,·,·,14
O=C1NN=C(c2ccc(Cl)cc2)CC1c1c[nH]c2ccccc12 (centres undefined),·,·,·,66*
Cc1ccc2nc(NC(=O)/C=C/c3ccc4c(c3)OCO4)sc2c1,·,8,1.2*,10
C=CCOc1ccc(CNc2ccc(NC(=O)CC(C)C)cc2)cc1OC,·,93,97,0
CC(C)C(=O)Nc1ccc(-c2nc3ccccc3c(=O)o2)cc1,·,·,·,-7
COc1ccc2nc(NC(=O)CN(c3ccc(C)cc3)S(=O)(=O)c3c(C)nn(C)c3C)sc2c1,0.78,61,60,69*
CN1C(=O)C2(OCC(COc3ccc(Cl)cc3)O2)c2ccccc21 (centres undefined),-1.2,84,87,13
O=C(CN1CCCc2ccccc21)N/N=C/c1ccc(O)cc1O,·,48,50,-14
CCOC(=O)N/N=C/c1c(F)c(F)c(F)c(F)c1F,·,85,87,-10
O=C(O)CNc1nc(-c2ccccc2)nc2ccccc12,1.3,97,101,-5
CCC1=NN2C(=N)/C(=C\c3cccn3-c3cccc(Cl)c3)C(=O)N=C2S1,·,·,·,62*
COc1c(C(CC(C)C)OC(C)=O)ccc2c1C(=O)OCc1cc(C)cc(O)c1O2 (centres undefined),0.54,·,·,·
CCOC(=O)Cc1nnc(NC(=O)CSc2nnc3c(n2)[nH]c2ccccc23)s1,·,·,·,0
O=c1cc(-c2ccccc2)[nH]n1-c1ccc([N+](=O)[O-])cc1,-2.5*,85,79,·
O=C(/C=C/c1ccc(Cl)cc1Cl)NCc1ccncc1,2.3*,82,92,25
CCN(CC)S(=O)(=O)c1ccc(C2=NOC3(C2)N(C)c2ccccc2C3(C)C)cc1 (centres undefined),·,79,81,16
COc1ccccc1N1CCN(c2ncc(C(=O)N3CCN(c4cccc(Cl)c4)CC3)c3ccccc23)CC1,·,·,·,59*
COc1ccc(/C=N/NC(=O)COc2ccccc2-c2ccccc2)cc1,-1.2,15,17,46
CC(C)Cc1nc2oc3c(NCCCN4CCOCC4)ncnc3c2c2c1CCC2,0.9,39,43,31
CCN(CC)C(=O)c1[nH]cnc1C(=O)Nc1ccc(OC)cc1,3.1*,·,·,·
CCN(CC)C(=O)CSc1nc(N)c2c3c(sc2n1)CC(C)CC3 (centres undefined),2.1*,78,85,33
CCCCc1ccc(NC(=S)NCc2cccs2)cc1,-0.73,62,72,8
Cc1ccc(/C=C/C(=O)c2cc(Br)ccc2OC(=O)c2ccco2)cc1,0.81,54,53,4
CN1/C(=C\C=O)C(C)(C)c2ccccc21,·,·,·,8
SMILES,hDAT+cocaine,HCT116 bCat-KO,HCT116 PTEN-null,WT yeast gro inh
CCS(=O)(=O)N1CCN(c2ccc([N+](=O)[O-])c(N3CCOCC3)c2)CC1,-1.1,88,92,6
CCOc1ccc(C(C(=O)NC2CCCCC2)N(C(=O)Cc2cccs2)c2ccc(-n3cnnn3)c(OC)c2)cc1 (centres undefined),·,6,3.3*,7
COC(=O)C1=C2c3[nH]c4ccccc4c3CCN2C(=O)CC1,-0.97,·,·,·
O=C(c1ccccc1)c1c2c(cc3sc4ccccc4[n+]13)-c1cccc3cccc-2c13,·,2.1*,2.3*,79
NC1=NC(=O)/C(=C\c2cc([N+](=O)[O-])ccc2Cl)S1,·,·,·,-9
C/C(=N\N=C(/N)SC1CC(=O)N(c2cccc(Cl)c2)C1=O)c1cccs1 (centres undefined),·,90,78,94*
Cc1noc(C)c1C(=O)OCC(=O)Nc1ccccc1C(=O)NC(C)c1ccccc1 (centres undefined),0.76,64,70,-8
CC(C)=CCc1c(O)c(CC=C(C)C)c2c(c1O)C(=O)CC(c1ccc(O)cc1)O2 (centres undefined),2.1,·,·,91*
COC(=O)c1ccc(CSc2nc3ccccc3c(=O)n2-c2ccccc2)o1,1.1,75,79,28

# Source: PubChem
